# From PubChem BioAssay (NCI)
# The panel holds about 83,000 compounds, 20% with a hit somewhere; the sample as a whole holds those more often.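 48-hour exposure, single concentration, 96-well plates; percent growth endpoint where 0 means no net growth. Active: below 10.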 Values without a mark were called inactive. Active and inactive are the calls of the source.
# Test system: M14 melanoma
# Assay: NCI-60 one-dose screen, 48 h (100 = growth as untreated, 0 = no growth, -100 = all killed)
# Details: 10 µM
# Protocol: Growth inhibition of the M14 human tumor cell line is measured as a screen for anti-cancer activity. Cells are grown in 96 well plates and exposed to the test compound for 48 hours. Compounds are tested at a single concentration, which is 10^-5 M for most compounds. The reported endpoint is percent growth (GI% or GIPRCNT), where numbers from 0 - 100% represent growth inhibition, and numbers from -100% - 0 represent cell death. For example, a value of 40 represents 60% growth inhibition. A value of 0 means no net growth occurred over the course of the experiment. A value of -40 indicates 40% of cells at the beginning of the experiment died by the end of the experiment. A value of -100 means all cells are dead at the end of the experiment.
# NCI-60 Human Tumor Cell Lines Screen was performed using the standard one-dose NCI protocol, which is described in more detail at https://dtp.cancer.gov/discovery_development/nci-60/default.htm.
# Compounds with GIPRCNT values below 10 were considered active. Activity score was based on GIPRCNT using the following formula: […]
# Score is 0 for GIPRCNT values of 100 or above, 50 for GIPRCNT values of 0, and 100 for GIPRCNT values of -100.
row,Structure (SMILES),growth
1,NS(=O)(=O)Oc1ccc(NC(=O)C2CCCCCC2)cc1,108%
2,CS(=O)(=O)c1nccc(-c2c(-c3cccc(O)c3)nc3sccn23)n1,94%
3,CCn1cc(CNc2ccc(C(=O)Nc3ccc4ccccc4c3)cc2)c(C)n1,45.1%
4,CN(C)CCCSc1ccccc1NC1=C(Cl)C(=O)C(Nc2ccccc2SCCCN(C)C)=C(Cl)C1=O,94.7%
5,Nc1ncnc2c1ncn2C1(CO)OCC(O)C(O)C1O (stereo not given),97%
6,Nc1c(Br)cc(Br)c2c1[nH]c(=O)c1ccccc12,100%
7,O=C(O)c1ccc(-n2cc(CNc3ccc(Cl)cc3)c(-c3ccccc3)n2)cc1,94.3%
8,CC(=O)[C@@]12O[C@](C)(c3ccccc3)O[C@@H]1CC1C3CCC4=CC(=O)CC[C@]4(C)C3CC[C@@]12C (stereo not given in full),87%
9,C[N+]1(CCCCC[N+]2(C)CCCC2)CCCC1,98.5%
10,CCN(CC)CCN1c2nc3ccccc3cc2Sc2cc3ccccc3nc21,-65% (active)
11,NC(CSC(c1ccccc1)(c1ccccc1)c1cccc2ccccc12)C(=O)O (stereo not given),108%
12,c1ccc(CSc2ncccc2-c2nnc(SCCN3CCOCC3)o2)cc1,108%
13,COc1ccccc1-n1c(-c2sc(NC(C)=O)nc2C)n[nH]c1=S,98.8%
14,Cc1nn(-c2ccccc2)c2nc(Cl)c(C=O)c(-c3ccccc3)c12,111%
15,CCn1c(SC/C(=N/O)c2ccccc2)nnc1-c1ccccc1,109%
16,CC(=O)O[C@@]12CO[C@@H]1C[C@H](O)[C@@]1(C)C(=O)[C@H](O)C3=C(C)[C@@H](OC(=O)[C@H](O)[C@@H](NC(=O)OC(C)(C)C)c4ccccc4)C[C@@](O)([C@@H](OC(=O)c4ccccc4)C12)C3(C)C (stereo not given in full),36%
17,CCOC(=O)c1sc2ncnc(Nc3ccc4c(cnn4C(=O)Nc4ccc(C)c(Cl)c4)c3)c2c1C,103%
18,CC(=O)N[C@H](C(=O)N[C@@H](CCCNC(=N)N)C(=O)N[C@@H](CCCCN)C(=O)N[C@@H](CCCNC(=N)N)C(=O)N[C@]1(C)CCC/C=C\CCC[C@@](C)(C(=O)N[C@@H](CC(C)C)C(=O)N[C@@H](CC(C)C)C(=O)N[C@@H](CCC(N)=O)C(=O)N[C@@H](CCC(=O)O)C(=O)N[C@@H](CCCNC(=N)N)C(=O)N[C@@H](CCC(=O)O)C(=O)N[C@@H](CC(C)C)C(=O)N[C@H](C(=O)N[C@@H](CCC(=O)O)C(N)=O)C(C)C)NC(=O)[C@H](CCCNC(=N)N)NC(=O)[C@H](CC(C)C)NC1=O)C(C)C,107%
19,Cc1ccc(NC(=S)NNC(=S)Nc2ccc(C)cc2)cc1,44.2%
20,CN(C)CCC1(c2ccccc2)CCN(C)C1=O (stereo not given),108%

row,Structure (SMILES),growth
1,COc1ccc(N(C)c2ncnc3occ(C)c23)cc1,0.316% (active)
2,CCCC1(CN2c3ccccc3Sc3ccc(Cl)cc32)CCN(CC)C1 (stereo not given),-93.2% (active)
3,Oc1ccc(/C=N/N=C2c3ccccc3-c3ccccc32)c(O)c1,74.4%
4,O=C1C=C(Nc2cccc(Br)c2)c2ccccc2C1=O,14.4%
5,CCOC(=O)c1cc(C(=O)c2ccc(F)cc2F)n2ccccc12,108%
6,COc1ccc2c(c1)C(=O)/C(=C/c1ccc([N+](=O)[O-])o1)O2,-64.2% (active)
7,Cc1nc2n(c(=O)c1CCN1CCC(c3noc4cc(F)ccc34)CC1)CCC[C@@H]2O,104%
8,COc1cc(C2C(C#N)=C(N)Oc3cc(O)ccc32)cc(OC)c1OC (stereo not given),-15.6% (active)
9,COC(=O)C1(O)NC(=C(C#N)C#N)C(C#N)=C1C(=O)c1ccc(OC)c(OC)c1 (stereo not given),97.9%
10,CCOC(=O)CN(c1sc(C)c(C)c1C(=O)OCC)S(=O)(=O)c1ccc(C)cc1,107%
11,COc1cc(C(=O)/C=C/c2c[nH]c3ccccc23)cc(OC)c1OC,8.91% (active)
12,CC(=O)OC1C=CC(OC(C)=O)O1 (stereo not given),89.5%
13,COc1ccc(-c2nnc(SCC(=O)Nc3ccc(C(=O)/C=C/c4ccccc4)cc3)n2-c2ccccc2)cc1OC,57.7%
14,COc1ccc(Cl)cc1Nc1nc(C(F)(F)F)ccc1C(=O)N/N=C/c1ccc(Cl)cc1,57.3%
15,COc1ccc(Nc2cnc3cc(NS(=O)(=O)c4ccc(C)cc4)ccc3n2)cc1,75.8%
16,N#Cc1c(-c2ccc(Cl)cc2)csc1NC(=O)Nc1ccc(Cl)c(C(F)(F)F)c1,8.06% (active)
17,CC1OC2CC(=O)OC2C2=C1C(=O)c1c(O)c3c(c(O)c1C2=O)C1CC(O)C3(O)C(C)O1 (stereo not given),-76.7% (active)
18,CC[C@@H](C(=O)[C@H](C)[C@H](O)[C@@H](C)[C@H]1O[C@H]([C@@H](CC)C(=O)O)CC[C@H]1C)C1O[C@]2(C=C[C@@H](O)[C@]3(CC[C@@](C)([C@H]4CC[C@](O)(CC)[C@H](C)O4)O3)O2)[C@H](C)C[C@@H]1C (stereo not given in full),-38.8% (active)
19,Nc1cc(Br)c(-c2nn3c(CCC(=O)c4nc5ccccc5[nH]4)nnc3s2)c(Br)c1,97.5%
20,Cc1cc(=O)n2nnc3cc(Cl)c(Cl)cc3n12,96.9%
